Experimental data as given in PubChem BioAssay (NCI).
The panel holds about 83,000 compounds, 20% with a hit somewhere; the sample as a whole holds those more often.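 The endpoint reported here, percent growth, reads 100 for growth as untreated, 0 for no net growth and -100 for all cells dead.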 Calls of active or inactive are those of the source. Rule for the calls: active = growth percent below 10; inactive = the rest.

The compounds below were run on LOX IMVI melanoma (assay: NCI-60 one-dose screen, 48 h (100 = growth as untreated, 0 = no growth, -100 = all killed)). Conditions: 10 µM.

SMILES | growth
COc1cc2cc(C(=O)N3C[C@@H](CCl)c4c3cc(OC(=O)N3CCN(C)[C@@H]5CSSC[C@@H]53)c3ccccc43)[nH]c2c(OC)c1OC | -32.7% (active)
CCOP(=O)(OCC)C(NC(C)=O)C(=O)SCCN (stereo not given) | 92.1% (inactive)
COc1cc2cc(C(=O)N3C[C@@H](CCl)c4c3cc(OC(=O)N3CCN(C)[C@@H]5CSSC[C@H]53)c3ccccc43)[nH]c2c(OC)c1OC | -90.2% (active)
COc1ccc2cc([C@H](C)C(=O)[Se]CCC#N)ccc2c1 | -66.6% (active)
CC12OOC(C)(OO1)C2CCC(=O)OCCNc1ccnc2cc(Cl)ccc12 (stereo not given) | -92.1% (active)
Cc1ccc2[nH]c(=S)n(-c3ccc(F)cc3)c(=O)c2c1 | 92.7% (inactive)
CCOC(=O)C1=C(Nc2ccccc2)C(=O)OC12C(=O)Nc1ccccc12 (stereo not given) | 94.3% (inactive)
CC12CCC3(CCC(=O)NCCCNc4ccnc5cc(Cl)ccc45)[C@@](C)(OO[C@]3(C)O1)O2 | -78.1% (active)
CC[C@]12C=CCN3CC[C@@]4(c5ccc(OC)cc5N(C)[C@H]4[C@@](O)(C(=O)OC)[C@@H]1OC(=O)CCCC[P+](C1CCCCC1)(C1CCCCC1)C1CCCCC1)[C@@H]32 | -96.1% (active)
CC(=O)Oc1ccccc1C(=O)[Se]C(=NC(C)C)NC(C)C | -80% (active)
COCCOCCOCCOc1ccc(-n2cc(CCCN(CCNc3ccnc4cc(Cl)ccc34)C(=O)CCC(=O)O[C@@H]3O[C@@H]4OC5(C)CC[C@H]6[C@H](C)CC[C@@H]([C@H]3C)[C@@]46OO5)nn2)cc1 | 1.51% (active)
C[C@H]1[C@@H](CC(=O)N[C@@H](Cc2coc3ccccc23)B(O)O)O[C@@H]2OC3(C)CC[C@H]4[C@H](C)CC[C@@H]1[C@@]24OO3 | -92.3% (active)
COP(=O)(CC(F)(F)C(F)(F)F)OC | -63.5% (active)
CC12OOC(C)(OO1)C2CCC(=O)NCCNc1ccnc2cc(Cl)ccc12 (stereo not given) | 3.57% (active)
CC[C@]12C=CCN3CC[C@@]4(c5ccc(OC)cc5N(C)[C@H]4[C@@](O)(C(=O)OC)[C@@H]1OC(=O)CCC[P+](c1ccc(C)cc1)(c1ccc(C)cc1)c1ccc(C)cc1)[C@@H]32 | -89.3% (active)
CC(C)N=C([Se])NC(=O)c1ccccc1 | -37.3% (active)
CC[C@]12C=CCN3CC[C@@]4(c5ccc(OC)cc5N(C)[C@H]4[C@@](O)(C(=O)OC)[C@@H]1OC(=O)CCC[P+](C1CCCCC1)(C1CCCCC1)C1CCCCC1)[C@@H]32 | -96% (active)
CC1=C(COCCOC(=O)c2ccc(S(=O)(=O)F)cc2)C2=C(C)C3(CC3)[C@@](C)(O)C(=O)C2=C1 | -62.7% (active)
CC[C@]12C=CCN3CC[C@@]4(c5ccc(OC)cc5N(C)[C@H]4[C@@](O)(C(=O)OC)[C@@H]1OC(=O)CCCC[P+](c1ccc(OC)cc1)(c1ccc(OC)cc1)c1ccc(OC)cc1)[C@@H]32 | -96.4% (active)
CC1=C(CCC=NNC(N)=O)C2=C(C)C3(CC3)[C@@](C)(O)C(=O)C2=C1 | -71.9% (active)
CC[C@@]12CC(C(=O)OC)=C3Nc4cc5c(cc4[C@@]34CCN(C[C@H]3O[C@H]31)[C@@H]24)[C@@H]1[C@H](O5)[C@@H](O)[C@@]2(CC)CC(C(=O)OC)=C3Nc4cc(OC)ccc4[C@@]34CCN1[C@@H]24 | -64.9% (active)
CCOP(=O)(CC(F)(F)C(F)(F)F)OCC | -64% (active)
CC1=C2C(=C[C@@](C)(COP(=O)(Oc3ccccc3)Oc3ccccc3)[C@@H]2O)C(=O)[C@@](C)(O)C12CC2 | -76.3% (active)
C[C@H]1[C@H](OC(=O)CCC(=O)N(CCCc2cn(-c3ccc(CN4CCOCC4)cc3)nn2)CCNc2ccnc3cc(Cl)ccc23)O[C@@H]2OC3(C)CC[C@H]4[C@H](C)CC[C@@H]1[C@@]24OO3 | 7.19% (active)
CC1=C(CCC=O)C2=C(C)C3(CC3)[C@@](C)(O)C(=O)C2=C1 | -94.8% (active)
O=C(NC([Se])=NC1CCCCC1)c1ccc2c(c1)OCO2 | 81.6% (inactive)
C[C@H]1[C@H](OC(=O)CCC(=O)N(CCCc2cn(-c3ccc(C#N)cc3)nn2)CCNc2ccnc3cc(Cl)ccc23)O[C@@H]2OC3(C)CC[C@H]4[C@H](C)CC[C@@H]1[C@@]24OO3 | 13.3% (inactive)
C[C@H]1[C@@H](Oc2ccc(-c3cn(-c4ccnc5cc(Cl)ccc45)nn3)cc2)O[C@@H]2OC3(C)CC[C@H]4[C@H](C)CC[C@@H]1[C@@]24OO3 | 10.9% (inactive)
COC(=O)CCn1c(-c2ccc(-n3cc(-c4ccc(O[C@H]5O[C@@H]6OC7(C)CC[C@H]8[C@H](C)CC[C@@H]([C@H]5C)[C@@]68OO7)cc4)nn3)cc2)nc2ccccc21 | -54.5% (active)
C[C@H]1[C@H](OC(=O)CCC(=O)N(CCCc2cn(-c3ccc([N+](=O)[O-])cc3)nn2)CCNc2ccnc3cc(Cl)ccc23)O[C@@H]2OC3(C)CC[C@H]4[C@H](C)CC[C@@H]1[C@@]24OO3 | 21.7% (inactive)
